Hits are enriched below; roughly 2.7% of the tested compounds scored in any of these assays.
GLP1R inv ag – qHTS of GLP-1 Receptor Inverse Agonists (Inhibition Mode); Glucagon-like peptide 1 receptor (Homo sapiens), P43220; HEK293 GLP-1R CRE-luciferase, luminescence, 24 h; GLP-1R form is constitutively active; Potency, µM (doses to about 38.3 µM), for inactives: top-dose activity change, negative = inhibition, most hits filed as inhibitors; 1.6% of 410,000 active; note: % is set by controls: 0 for no effect and ±100 for the full control effect; nearly all actives have a fitted effect of over 55% in size
Target sequence (P43220 whole entry, looked up): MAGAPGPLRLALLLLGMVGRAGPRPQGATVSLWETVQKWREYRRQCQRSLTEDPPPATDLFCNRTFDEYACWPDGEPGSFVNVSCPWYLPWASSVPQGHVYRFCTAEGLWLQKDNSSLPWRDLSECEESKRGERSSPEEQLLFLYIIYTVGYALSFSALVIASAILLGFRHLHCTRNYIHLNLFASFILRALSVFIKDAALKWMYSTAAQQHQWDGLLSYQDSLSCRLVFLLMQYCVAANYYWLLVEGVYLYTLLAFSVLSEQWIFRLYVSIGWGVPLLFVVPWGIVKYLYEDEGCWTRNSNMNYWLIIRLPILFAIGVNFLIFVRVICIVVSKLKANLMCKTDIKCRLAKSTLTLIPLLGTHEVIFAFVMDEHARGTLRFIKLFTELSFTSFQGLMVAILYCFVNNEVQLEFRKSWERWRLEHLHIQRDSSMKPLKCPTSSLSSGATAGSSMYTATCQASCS
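Constitutively active GLP-1R drives a cAMP-responsive luciferase in stably transfected HEK293 cells; test compounds are added after overnight (12 h) attachment and left 24 hr, and signal loss in luminescence marks inhibition.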
a7 integrin act – qHTS for Activators of Integrin-Mediated Alleviation for Muscular Dystrophy; alpha7betagal myoblasts, beta-gal FDG fluorescence, 48 h; AID 624291, 2012; Potency, µM (doses to about 38.3 µM), inactives show top-dose activation, hits mostly activators; 0.064% of 350,000 active;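 note: 100% = response of the positive control SU9516; nearly all actives have a fitted effect of over 60% in size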
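alpha7betagal+/- myoblasts (passage 13, 250/well) treated 48 h at 37C with compounds at 1:260 dilution of DMSO stock. Lysed, then beta-galactosidase activity read as FDG fluorescence (ex 480/em 540) after 30 min, with pre-read for autofluorescence.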
GLP1R ag – qHTS of GLP-1 Receptor Agonists. HEK293 GLP-1R CRE-luciferase, luminescence, 4-6 h; cells express a hypersensitive GLP-1R form. Potency, µM (doses to about 45.6 µM), without a hit: at the highest dose activation, actives largely listed as activators. AID 624172, 2012. Glucagon-like peptide 1 receptor (Homo sapiens), P43220. 0.007% of 380,000 active; note: % of control where 0% means no effect
BRCA1 expr act – qHTS Assay to Identify Small Molecule Activators of BRCA1 Expression; MCF7-BRCA1-FFLuc reporter, luminescence, 48 h; response scale: scaled: vehicle 0%, 10 µM genistein 100%; Potency, µM (titrated, usually from 46.1 µM), for the others: at the top dose activation, actives largely listed as activators; 1.1% of 380,000 active; note: nearly all actives have a fitted effect of over 80% in size
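Luminescence from a BRCA1-driven firefly luciferase in MCF7 cells was read after 48 h compound exposure at 37 C. Data normalized against DMSO and a 10microM genistein activation control, then curve-fitted across the titration.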
HEK293 tox – qHTS of GLP-1 Receptor Inverse Agonists: Cytotox Screen. HEK293 cAMP-luciferase reporter cells, luminescence, 24 h. Potency, µM (series often up to 38.3 µM), for inactives: top-dose activity change, negative = inhibition, actives largely listed as inhibitors. 0.13% of 410,000 active;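 note: loss of luciferase light is scored as toxicity; % is set by controls: 0 for no effect and ±100 for the full control effect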
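Quantitative HTS format, 1536 wells, 200 cells/uL seeded. Compounds: 23 nL, 24 h, 37 °C. Detection: luciferase reagent, luminescence at 12 min RT; decreased signal taken as cytotoxic.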
* = called active by the depositor; u = inconclusive; x = not tested or not shown; [ ] = another dose, or the depositor's remark. Calls come from the whole dose curve; as a rule, active = well fitted curve in the direction sought with a large enough effect; inconclusive = small, poorly fitted or top-dose-only effect, or another doubt; inactive = no such curve, though single readings can be large; an effect the other way counts as inactive or inconclusive. Potency is the fitted concentration of half-maximal effect.

SMILES	GLP1R inv ag	a7 integrin act	GLP1R ag	BRCA1 expr act	HEK293 tox
Cc1cccc(N2CCN(C(=O)Nc3cn(CC(C)C)c(=O)c4ccccc34)CC2)c1C	u	x	-7%	-27%	3%
CCC(=O)O[C@@H](OP(=O)(CCCCc1ccccc1)CC(=O)N1C[C@H](C2CCCCC2)C[C@H]1C(=O)O)C(C)C (stereo not given in full)	x	x	1%	x	x
O=c1cc(-c2ccccc2Cl)oc2c(NS(=O)(=O)c3cc(Cl)cc(Cl)c3O)ccc(O)c12	4µM*	-12%	3%	-56%	u
CCOc1ccccc1CN1CCN(Cc2cc3ccccc3[nH]2)CC1CCO (stereo not given)	10µM*	-52%	13%	-52%	-25%
C=CCN1C(=O)C(Cc2ccc(OCC)cc2)S/C1=N\N=C\c1cccs1 (stereo not given)	10µM*	-3%	-3%	-8%	1%
CC[N+](C)(C(=O)O)/C(=C\c1ccccc1)c1ccnc2ccccc12 (stereo not given)	x	x	x	1%	x
Cc1cnc2ccc(I)cc2c1/C=C/c1ccc(N(C)C)cc1	x	x	x	-53%	x
CC(NC(=O)CN(C)CC(=O)Nc1ccc(Cl)c(C(F)(F)F)c1)c1ccccc1 (stereo not given)	10µM*	-17%	-4%	-43%	6%
COc1cccc(-c2csc(N3CCN(C(=S)Nc4ccccc4Cl)CC3)n2)c1	u	-15%	1%	-3%	7%
Clc1ccccc1-c1nc(Nc2ccccc2)nc2ccc(Br)cc12	10µM*	x	x	x	42%
COc1ccc(N2CCN(c3ncnc4scc(-c5ccc(C)cc5)c34)CC2)cc1	2µM*	-48%	10%	-63%	3%
Cc1ccc(NC(=O)C2CCCCC2C(=O)O)cc1Cl (stereo not given)	-11%	27%	-3%	0%	2%
COc1ccc2c(c1)CC(N1CCN(C)CC1)c1cc(OC)ccc1S2 (stereo not given)	2.5µM*	-56%	9%	-95%	u
Cc1cccc(-c2nsc(SCC(=O)N3CCCC3)n2)c1	0%	-17%	7%	u	-14%
Cc1ccc2c(c1)-c1c(c(C(=O)NCCc3ccccc3)nn1C)CS2	u	x	x	x	0%
CCOC(=O)c1c(NC(=S)N2CCCCC2)sc2c1CCN(C(=O)OCC)C2	u	0%	25%	-77%	u
COc1ccc(-n2ncc3c2CC(C)(C)CC3NC(=O)c2oc(C)cc2C)cc1 (stereo not given)	-25%	0%	-1%	-25%	-1%
CC(C)(C)Cc1nc2ccccc2n1CCc1ccccc1	5µM*	5%	5%	-22%	-4%
Clc1ccc2c(c1)-c1ccccc1C1=NCCN12	4µM*	-61%	-11%	-69%	u
CCNC(=S)N/N=C(\C)c1cccc(C(F)(F)F)c1	4.5µM*	-11%	16%	-3%	4.5µM*
COC(=O)c1sc(NC(=O)c2cc(C)on2)nc1C	13%	18%	-1%	10µM*	-5%
CC(C)C(=O)Nc1nnc(S(=O)(=O)N2CCCCCC2)s1	-5%	-18%	1%	3%	11%
CC1(C)Oc2c(ccc(O)c2CN2CCOCC2)C2=C1CCCC2	7.1µM*	-13%	2%	-7%	-6%
Cc1c(C(=O)N(Cc2ccccc2)C(C)C)cnn1-c1ccccc1	u	u	12%	-3%	-16%
CCc1ccc(N2C(=O)C(Cl)=C(N3CCCCCC3)C2=O)cc1	10µM*	42%	11%	-6%	5%
SMILES	GLP1R inv ag	a7 integrin act	GLP1R ag	BRCA1 expr act	HEK293 tox
Fc1ccc(Nc2nc(SCc3cccc(Cl)c3)nc3ccccc23)cc1	11µM*	x	x	x	-14%
Cc1ccc(C2CN(c3ccccc3)CC2C(=O)c2ccc(F)cc2)cc1 (stereo not given)	10µM*	-16%	-16%	-16%	41%
Fc1ccc2cnc(-c3ccccc3)c(-c3ccc(C(F)(F)F)cc3)c2c1	13µM*	29%	19%	-46%	-29%
CCC1CCCCN1CCCNC(=O)C(C)n1nc(C)c2sc3ccccc3c2c1=O (stereo not given)	7.9µM*	-57%	-6%	-8%	u
O=[N+]([O-])c1cccc(NNS(=O)(=O)c2ccccc2F)c1	6.3µM*	-7%	-1%	-24%	-6%
CS(=O)(=O)N(CC(=O)Nc1ccc2c(c1)OCO2)c1ccccc1	2%	7%	-2%	25%	-4%
O=C(COc1ccc(-c2nnc(N3CCCCC3)c3ccccc23)cc1)N1CCCCC1	10µM*	-27%	2%	-59%	0%
Cn1c(=NC(=O)CS(=O)(=O)c2ccccc2)sc2cc(F)ccc21	8%	20%	14%	5µM*	8%
CCCCOC1CC(c2ccc(OCc3ccc(OC)cc3)c(OC)c2)N(C)O1 (stereo not given)	10µM*	u	11%	46%	-17%
CN(C(=O)CSc1nc(C2CCCC2)nc2c1c(=O)n(C)c(=O)n2C)c1ccccc1	16%	x	x	x	-8%
COc1ccc(NS(=O)(=O)c2ccc(O)c(NC(=O)c3ccc(S(=O)(=O)N4CCCCCC4)cc3)c2)cc1	-24%	-3%	2%	-23%	-9%
CCOC(=O)c1sc(NC(=S)NC(=O)C2CCCC2)cc1C	u	-27%	13%	92%	-4%
CCCCN(C(=O)c1ccc2c(c1)OCO2)c1ccccc1	10µM*	1%	12%	-18%	5%
CCC(C)(C)n1nnnc1CN(Cc1cccs1)Cc1cc2cc(OC)ccc2[nH]c1=O	44%	-18%	-1%	-48%	u
C=CCNC(=S)NNC(=O)COc1ccc2cc(Br)ccc2c1	u	u	7%	10µM*	3%
CC12CCC(C(=O)Nc3nc4ccc(Br)cc4s3)(OC1=O)C2(C)C (stereo not given)	u	28%	7%	8.9µM*	6%
Cc1ccc(Cn2c(SCC(=O)C(C)(C)C)nc3ccsc3c2=O)cc1	u	x	x	x	4%
COc1ccc(NC(=O)c2ccccc2OCC(=O)Nc2ccc(Br)cc2)cc1	x	x	x	-2%	x
CCc1ccccc1Nc1nn2c(=O)c3ccc(C(=O)NC(C)c4ccccc4)cc3nc2s1 (stereo not given)	5.6µM*	x	9%	-47%	-30%
CCOc1ccc(S(=O)(=O)NC2CC2)cc1	12%	5%	2%	11%	6%
Cc1ccc(C(=O)CSc2nnc(N)s2)c(C)c1	-13%[0.307 µM]	-11%	0%	4.5µM*	0%[0.307 µM]

Screening results from PubChem BioAssay.
